Data: the supplement of paper PMC6089552
About 300 (9.4%) of roughly 3,200 compounds showed activity. Only a selection was taken, and actives are over-represented in it overall.

Tested on: A673/TR/shEF
Assay: cell viability (LOESS-normalised, relative to median of negative controls) (log2 ratio); higher = more viable cells (less compound effect), active = hit call of the paper (over 3 MAD below the median)
Settings: treatment time: 72 h
Summary of the method: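 Viability of A673/TR/shEF Ewing sarcoma cells was determined by CellTiter-Glo luminescence. The cells, at 1,500 per well in 384-well plates, were grown with or without doxycycline from 24 h before compound addition to switch on EWS-FLI1 shRNA knockdown, then exposed for three days to library compounds at two or more concentrations or to DMSO controls. Signals were LOESS-corrected plate by plate, normalised to the negative-control median and log2-transformed.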

[1] = 0.25 µM, library screen: screen1, EWS-FLI1 expression: high (no doxycycline)
[2] = 0.25 µM, library screen: screen1, EWS-FLI1 expression: low (doxycycline-induced shRNA knockdown)
[3] = 2.5 µM, library screen: screen1, EWS-FLI1 expression: high (no doxycycline)
[4] = 2.5 µM, library screen: screen1, EWS-FLI1 expression: low (doxycycline-induced shRNA knockdown)
[5] = 0.025 µM, library screen: screen1, EWS-FLI1 expression: high (no doxycycline)
[6] = 0.025 µM, library screen: screen1, EWS-FLI1 expression: low (doxycycline-induced shRNA knockdown)
[7] = 25 µM, library screen: screen1, EWS-FLI1 expression: high (no doxycycline)
[8] = 25 µM, library screen: screen1, EWS-FLI1 expression: low (doxycycline-induced shRNA knockdown)

Measured: cell viability (log2)

Nn1c(SCC(=O)c2ccc(Cl)cc2)nc2ccccc2c1=O
inactive: [1] 0.102 | [2] 0.0418 | [3] 0.24 | [4] 0.000811

CC(C)=CCCC(C)(O)C1CC=C(C)CC1 (stereo not drawn)
inactive: [1] 0.0431 | [2] -0.0174 | [3] 0.0996 | [4] 0.0501

Cc1ccc(NC(=O)c2cccc(N(C)C)c2)cc1NC(=O)c1ccc(O)cc1
0.277: [1]
active: [3] -0.147 | [7] -0.322
inactive: [5] 0.191 | [6] -0.0357 | [2] 0.139 | [4] 0.168 | [8] 0.196

Cc1nc(-c2ccc(NC(=O)c3ccccc3)cc2)cs1
inactive: [1] 0.118 | [2] 0.115 | [3] 0.0995 | [4] 0.089

C[C@]12CC[C@@H](O)C[C@H]1CC[C@@H]1[C@@H]2C(=O)C[C@@]2(C)[C@H]1CC[C@]2(O)C(=O)CO
inactive: [1] 0.162 | [2] 0.116 | [3] 0.185 | [4] 0.0107

CC1(C)C(=O)C=C[C@]2(C)C3CC[C@@]4(C)[C@H](c5ccoc5)OC(=O)[C@H]5O[C@]54[C@]3(C)C(=O)C[C@@H]12 (stereo partly drawn)
inactive: [1] 0.0539 | [2] 0.0813 | [3] 0.0765 | [4] 0.119

CC(=O)Nc1cccc(O)c1
inactive: [1] 0.142 | [2] 0.0568 | [3] 0.211 | [4] -0.0215

CN=C(N)NCCCC(N)C(=O)O (stereo not drawn)
inactive: [1] 0.0723 | [2] 0.0246 | [3] -0.0207 | [4] -0.0108

Cc1cc(=O)oc2cc(O)ccc12
inactive: [1] 0.129 | [2] 0.0733 | [3] 0.103 | [4] -0.0344

Cc1cc(=O)oc2c(O)c(O)ccc12
inactive: [2] -0.0218 | [3] 0.0459 | [4] 0.107
active: [1] -0.0965

Cc1cc(=O)oc2cc(O)c(O)cc12
inactive: [1] -0.0238 | [2] 0.0536 | [3] 0.00784 | [4] 0.0751

N#CC1=C(N)Oc2cc(N)ccc2C1c1ccc(OCc2ccccc2)cc1 (stereo not drawn)
inactive: [1] 0.04 | [2] 0.0479 | [3] 0.099 | [4] 0.204

CC(C)C[C@H](N)CSSC[C@@H](N)CC(C)C
inactive: 0.25 µM, library screen: screen2, EWS-FLI1 expression: high (no doxycycline) 0.107 | 0.25 µM, library screen: screen2, EWS-FLI1 expression: low (doxycycline-induced shRNA knockdown) 0.1 | 2.5 µM, library screen: screen2, EWS-FLI1 expression: high (no doxycycline) 0.104 | 2.5 µM, library screen: screen2, EWS-FLI1 expression: low (doxycycline-induced shRNA knockdown) 0.0902

CCCCOCCOC(=O)CCCOc1ccc(Cl)cc1Cl
inactive: [1] 0.0256 | [2] 0.038 | [3] 0.0946 | [4] 0.127

Cn1cc(C2=C(c3ccc(Cl)cc3Cl)C(=O)NC2=O)c2ccccc21
inactive: 0.103 µM, library screen: screen3, EWS-FLI1 expression: high (no doxycycline) 0.039 | 0.103 µM, library screen: screen3, EWS-FLI1 expression: low (doxycycline-induced shRNA knockdown) 0.0193 | 0.308 µM, library screen: screen3, EWS-FLI1 expression: high (no doxycycline) 0.0253 | 0.308 µM, library screen: screen3, EWS-FLI1 expression: low (doxycycline-induced shRNA knockdown) 0.0244 | 0.926 µM, library screen: screen3, EWS-FLI1 expression: high (no doxycycline) 0.0632 | 0.926 µM, library screen: screen3, EWS-FLI1 expression: low (doxycycline-induced shRNA knockdown) 0.00111 | 2.8 µM, library screen: screen3, EWS-FLI1 expression: high (no doxycycline) 0.0516 | 2.8 µM, library screen: screen3, EWS-FLI1 expression: low (doxycycline-induced shRNA knockdown) -0.00589 | 8.3 µM, library screen: screen3, EWS-FLI1 expression: high (no doxycycline) 0.0741 | 8.3 µM, library screen: screen3, EWS-FLI1 expression: low (doxycycline-induced shRNA knockdown) 0.0603 | 25 µM, library screen: screen3, EWS-FLI1 expression: high (no doxycycline) 0.04 | 25 µM, library screen: screen3, EWS-FLI1 expression: low (doxycycline-induced shRNA knockdown) 0.0754

CN(C)CCCn1cc(C2=C(c3c[nH]c4ccccc34)C(=O)NC2=O)c2ccccc21
inactive: [5] 0.176 | [6] 0.147 | [1] 0.197 | [2] 0.193 | [8] 0.0609
active: [3] -0.136 | [7] -0.422
0.291: [4]

Cn1cc(C2=C(c3cn(CCCSC(=N)N)c4ccccc34)C(=O)NC2=O)c2ccccc21
inactive: [5] 0.0502 | [6] 0.0613 | [1] -0.0731 | [2] 0.0259
active: [3] -1.27 | [4] -0.615 | [7] -4.25 | [8] -2.05

O=C(Nc1c(-c2ccccc2)nc2ccc(Cl)cn12)c1ccc(F)cc1
inactive: [1] 0.0947 | [2] 0.0794 | [3] 0.184 | [4] -0.0685

NCC1OC(OC2C(N)CC(N)C(OC3OC(CO)C(O)C(N)C3O)C2O)C(O)C(O)C1O (stereo not drawn)
inactive: [1] 0.121 | [2] -0.0254 | [3] 0.206 | [4] 0.0929

COC(=O)c1c(C)c2c(c(C)c1OC(C)=O)OC(=O)c1c(C)c(Cl)c(O)c(Cl)c1O2
inactive: [1] 0.0664 | [2] 0.0141 | [3] 0.0918 | [4] 0.03

C[C@@H]1[C@H]2[C@H](O[C@@H]3O[C@H](CO)[C@@H](O)[C@H](O)[C@H]3O)OC=C(C(=O)O)[C@H]2C[C@@H]1O
inactive: [1] 0.0698 | [2] 0.0626 | [3] 0.106 | [4] -0.0365

COc1cc(O)c(C)c(O)c1
inactive: [1] 0.0455 | [2] 0.156 | [3] 0.0996 | [4] 0.176
